40 sequences from paper PMC11006913 can be followed below.

Where a chain is given by its changes, count along the chain named.

For one test, the target named is T1, SIX6 (Homo sapiens, UniProt O95475 114-200, L167I).
T1 sequence: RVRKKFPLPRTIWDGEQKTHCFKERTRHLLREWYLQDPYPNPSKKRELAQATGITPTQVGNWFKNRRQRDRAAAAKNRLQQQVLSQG
The test is described as follows: PBM; 200 nM protein, PBS. The conditions noted are these: dsDNA, one strand shown.
Take CGGATAAA: the binding signal is 10.4 upbm affinity estimate (log intensity, higher = more binding, comparable within an allelic series).

CCGTATCA: the binding signal is 11.1 upbm affinity estimate (log intensity, higher = more binding, comparable within an allelic series).

Turning to GATCCAAA, the binding signal is 10.4 upbm affinity estimate (log intensity, higher = more binding, comparable within an allelic series).

Turning to ACAATACT, the binding signal was 10.3 upbm affinity estimate (log intensity, higher = more binding, comparable within an allelic series).

As to GACGGATA, the binding signal was 10.2 upbm affinity estimate (log intensity, higher = more binding, comparable within an allelic series).

With AGGTGTCA, the binding signal is 10.4 upbm affinity estimate (log intensity, higher = more binding, comparable within an allelic series).

CTTGATAC: the binding signal is 11.2 upbm affinity estimate (log intensity, higher = more binding, comparable within an allelic series).

Take ATCCAATA: the binding signal is 10.4 upbm affinity estimate (log intensity, higher = more binding, comparable within an allelic series).

With GATCTTCA, the binding signal is 10.3 upbm affinity estimate (log intensity, higher = more binding, comparable within an allelic series).

Turning to GGATAGTA, the binding signal was 10.4 upbm affinity estimate (log intensity, higher = more binding, comparable within an allelic series).

For the sequence AATACGAT, the binding signal is 10.6 upbm affinity estimate (log intensity, higher = more binding, comparable within an allelic series).

With AGTATCAA, the binding signal is 11.1 upbm affinity estimate (log intensity, higher = more binding, comparable within an allelic series).

For GGTGTCAC, the binding signal was 10.3 upbm affinity estimate (log intensity, higher = more binding, comparable within an allelic series).

For the sequence ACTATACG, the binding signal is 10 upbm affinity estimate (log intensity, higher = more binding, comparable within an allelic series).

In the case of GGTGTCAA, the binding signal was 10.4 upbm affinity estimate (log intensity, higher = more binding, comparable within an allelic series).

As to GATATACA, the binding signal is 11.1 upbm affinity estimate (log intensity, higher = more binding, comparable within an allelic series).

As for ATCCTAAT, the binding signal was 10.2 upbm affinity estimate (log intensity, higher = more binding, comparable within an allelic series).

Consider CATATCAA, for which the binding signal is 11.2 upbm affinity estimate (log intensity, higher = more binding, comparable within an allelic series).

As to ATATCACG, the binding signal was 11.1 upbm affinity estimate (log intensity, higher = more binding, comparable within an allelic series).

ATATCACC: the binding signal was 11.2 upbm affinity estimate (log intensity, higher = more binding, comparable within an allelic series).

For the sequence GATCAGCC, the binding signal is 10.2 upbm affinity estimate (log intensity, higher = more binding, comparable within an allelic series).

Take AAGTGATA: the binding signal is 11.2 upbm affinity estimate (log intensity, higher = more binding, comparable within an allelic series).

TGACACCA: the binding signal was 10.3 upbm affinity estimate (log intensity, higher = more binding, comparable within an allelic series).

ACGGATAG: the binding signal is 10.1 upbm affinity estimate (log intensity, higher = more binding, comparable within an allelic series).

For the sequence ACGGATCC, the binding signal was 10.2 upbm affinity estimate (log intensity, higher = more binding, comparable within an allelic series).

Consider ATACAGAT, for which the binding signal is 10.7 upbm affinity estimate (log intensity, higher = more binding, comparable within an allelic series).

CTGACACC: the binding signal is 10.3 upbm affinity estimate (log intensity, higher = more binding, comparable within an allelic series).

Turning to CTGATATC, the binding signal is 11.1 upbm affinity estimate (log intensity, higher = more binding, comparable within an allelic series).

Regarding GGGTGTCA, the binding signal was 10.4 upbm affinity estimate (log intensity, higher = more binding, comparable within an allelic series).

CGGTGTCA: the binding signal was 10.3 upbm affinity estimate (log intensity, higher = more binding, comparable within an allelic series).

For CTATACTA, the binding signal was 10.2 upbm affinity estimate (log intensity, higher = more binding, comparable within an allelic series).

For the sequence ATATCAAG, the binding signal was 11.1 upbm affinity estimate (log intensity, higher = more binding, comparable within an allelic series).

As to TATAACCA, the binding signal was 10.1 upbm affinity estimate (log intensity, higher = more binding, comparable within an allelic series).

For the sequence AGTTGTAT, the binding signal is 10.2 upbm affinity estimate (log intensity, higher = more binding, comparable within an allelic series).

For the sequence AGAATATC, the binding signal was 10.5 upbm affinity estimate (log intensity, higher = more binding, comparable within an allelic series).

On to ATACCTCC, for which the binding signal is 10.3 upbm affinity estimate (log intensity, higher = more binding, comparable within an allelic series).

Take ATTATCCG: the binding signal was 10.4 upbm affinity estimate (log intensity, higher = more binding, comparable within an allelic series).

For the sequence AAGTATCT, the binding signal was 10.5 upbm affinity estimate (log intensity, higher = more binding, comparable within an allelic series).

With AAGGTATC, the binding signal was 11.1 upbm affinity estimate (log intensity, higher = more binding, comparable within an allelic series).

In the case of GTATCTTA, the binding signal was 10.7 upbm affinity estimate (log intensity, higher = more binding, comparable within an allelic series).

Another test deals with T2, SIX6 (Homo sapiens, UniProt O95475 114-200, L143V).
T2 sequence: T1 sequence with L30V, I54L
The test is described as follows: PBM; 200 nM protein, PBS. The conditions noted are these: dsDNA, one strand shown.
Take GACGGATA: the binding signal is 9.77 upbm affinity estimate (log intensity, higher = more binding, comparable within an allelic series).

Consider GATCAGCC, for which the binding signal is 9.81 upbm affinity estimate (log intensity, higher = more binding, comparable within an allelic series).

As to ACGGATAG, the binding signal is 9.74 upbm affinity estimate (log intensity, higher = more binding, comparable within an allelic series).

As for ACGGATCC, the binding signal was 9.67 upbm affinity estimate (log intensity, higher = more binding, comparable within an allelic series).

As to ATACCTCC, the binding signal was 9.86 upbm affinity estimate (log intensity, higher = more binding, comparable within an allelic series).

The target of another test is T3, SIX6 (Homo sapiens, UniProt O95475 114-200, H141N).
T3 sequence: T1 sequence with H28N, I54L
The test is described as follows: PBM; 200 nM protein, PBS. The conditions noted are these: dsDNA, one strand shown.
Take CGGATAAA: the binding signal is 10.3 upbm affinity estimate (log intensity, higher = more binding, comparable within an allelic series).

On to CCGTATCA, for which the binding signal was 11.1 upbm affinity estimate (log intensity, higher = more binding, comparable within an allelic series).

Take GATCCAAA: the binding signal was 10.2 upbm affinity estimate (log intensity, higher = more binding, comparable within an allelic series).

In the case of ACAATACT, the binding signal was 10.2 upbm affinity estimate (log intensity, higher = more binding, comparable within an allelic series).

Take GACGGATA: the binding signal is 10.1 upbm affinity estimate (log intensity, higher = more binding, comparable within an allelic series).

With CTTGATAC, the binding signal was 11.1 upbm affinity estimate (log intensity, higher = more binding, comparable within an allelic series).

In the case of ATCCAATA, the binding signal is 10.3 upbm affinity estimate (log intensity, higher = more binding, comparable within an allelic series).

On to GATCTTCA, for which the binding signal was 10.3 upbm affinity estimate (log intensity, higher = more binding, comparable within an allelic series).

As to GGATAGTA, the binding signal is 10.3 upbm affinity estimate (log intensity, higher = more binding, comparable within an allelic series).

AATACGAT: the binding signal is 10.5 upbm affinity estimate (log intensity, higher = more binding, comparable within an allelic series).

Consider AGTATCAA, for which the binding signal is 11.1 upbm affinity estimate (log intensity, higher = more binding, comparable within an allelic series).

Regarding ACTATACG, the binding signal was 10 upbm affinity estimate (log intensity, higher = more binding, comparable within an allelic series).

With ATCCTAAT, the binding signal was 10.2 upbm affinity estimate (log intensity, higher = more binding, comparable within an allelic series).

CATATCAA: the binding signal is 11.1 upbm affinity estimate (log intensity, higher = more binding, comparable within an allelic series).

As for ATATCACG, the binding signal is 11.1 upbm affinity estimate (log intensity, higher = more binding, comparable within an allelic series).

Turning to ATATCACC, the binding signal is 11.1 upbm affinity estimate (log intensity, higher = more binding, comparable within an allelic series).

Turning to AAGTGATA, the binding signal is 11.1 upbm affinity estimate (log intensity, higher = more binding, comparable within an allelic series).

As to ACGGATAG, the binding signal is 10 upbm affinity estimate (log intensity, higher = more binding, comparable within an allelic series).

Turning to ACGGATCC, the binding signal is 10.1 upbm affinity estimate (log intensity, higher = more binding, comparable within an allelic series).

With ATACAGAT, the binding signal is 10.6 upbm affinity estimate (log intensity, higher = more binding, comparable within an allelic series).

CTGATATC: the binding signal was 11 upbm affinity estimate (log intensity, higher = more binding, comparable within an allelic series).

On to CTATACTA, for which the binding signal was 10.1 upbm affinity estimate (log intensity, higher = more binding, comparable within an allelic series).

On to TATAACCA, for which the binding signal was 10.1 upbm affinity estimate (log intensity, higher = more binding, comparable within an allelic series).

As for AGTTGTAT, the binding signal is 10.2 upbm affinity estimate (log intensity, higher = more binding, comparable within an allelic series).

Regarding AGAATATC, the binding signal was 10.3 upbm affinity estimate (log intensity, higher = more binding, comparable within an allelic series).

With ATACCTCC, the binding signal is 10.4 upbm affinity estimate (log intensity, higher = more binding, comparable within an allelic series).

As for ATTATCCG, the binding signal was 10.3 upbm affinity estimate (log intensity, higher = more binding, comparable within an allelic series).

For AAGTATCT, the binding signal was 10.4 upbm affinity estimate (log intensity, higher = more binding, comparable within an allelic series).

Consider AAGGTATC, for which the binding signal is 11 upbm affinity estimate (log intensity, higher = more binding, comparable within an allelic series).

Consider GTATCTTA, for which the binding signal is 10.7 upbm affinity estimate (log intensity, higher = more binding, comparable within an allelic series).

The next test addresses T4, SIX6 (Homo sapiens, UniProt O95475 114-200, T165P).
T4 sequence: T1 sequence with T52P, I54L
The test is described as follows: PBM; 200 nM protein, PBS. The note with it: dsDNA, one strand shown.
Take CGGATAAA: the binding signal is 9.86 upbm affinity estimate (log intensity, higher = more binding, comparable within an allelic series).

With GATCCAAA, the binding signal is 9.67 upbm affinity estimate (log intensity, higher = more binding, comparable within an allelic series).

For GACGGATA, the binding signal was 9.43 upbm affinity estimate (log intensity, higher = more binding, comparable within an allelic series).

Take GATCTTCA: the binding signal is 9.68 upbm affinity estimate (log intensity, higher = more binding, comparable within an allelic series).

Turning to GGATAGTA, the binding signal was 9.87 upbm affinity estimate (log intensity, higher = more binding, comparable within an allelic series).

With AATACGAT, the binding signal was 9.88 upbm affinity estimate (log intensity, higher = more binding, comparable within an allelic series).

On to GGTGTCAA, for which the binding signal was 9.33 upbm affinity estimate (log intensity, higher = more binding, comparable within an allelic series).

For the sequence GATCAGCC, the binding signal was 9.41 upbm affinity estimate (log intensity, higher = more binding, comparable within an allelic series).

For ACGGATAG, the binding signal was 9.43 upbm affinity estimate (log intensity, higher = more binding, comparable within an allelic series).

Take ACGGATCC: the binding signal was 9.26 upbm affinity estimate (log intensity, higher = more binding, comparable within an allelic series).

In the case of ATACAGAT, the binding signal was 10 upbm affinity estimate (log intensity, higher = more binding, comparable within an allelic series).
